Test system: Vero E6 infected with SARS-CoV-2
Experiment: inhibition of SARS-CoV-2 cytopathic effect; higher = more antiviral protection, active = above 15
Conditions: 48 h

Measured: inhibition of SARS-CoV-2 cytopathic effect

Nc1ncnc(Nc2ccc(Cl)cc2)n1 [chlorazanil]
inactive: 1 nM 0.82% | 8.33 nM -0.51% | 100 nM -1.09% | 833.33 nM -1.03% | 10000 nM -2.14%

N.N.O=C([O-])C[O-].[Pt+2] [nedaplatin]
inactive: 1 nM -3.28% | 8.33 nM -2.76% | 100 nM -0.64% | 833.33 nM -1.21% | 10000 nM -2.85%

CNCCn1c(=O)c2cc(OC)c(OC)cc2c2cnc3cc4c(cc3c21)OCO4
inactive: 1 nM 3.31% | 8.33 nM 1.57% | 100 nM -1.27% | 833.33 nM -9.93% | 10000 nM -15.7%

CCCCc1nn(-c2ccccc2C(F)(F)F)c(=O)n1Cc1ccc(-c2ccccc2S(=O)(=O)NC(=O)c2sccc2C)cc1
inactive: 1 nM 0.19% | 8.33 nM -0.03% | 100 nM 2.56% | 833.33 nM -2.77% | 10000 nM -1.65%

Cc1ccc(S(=O)(=O)Nc2ccc3c(c2)c(C(=O)C(F)(F)F)cn3CC(=O)N[C@@H](CC(C)C)C(=O)O)cc1
inactive: 1 nM 0.38% | 8.33 nM -1.93% | 100 nM -1.37% | 833.33 nM 0.8% | 10000 nM 3.55%

CCN1/C(=C/C(C)=O)Sc2ccc(OC)cc21
inactive: 1 nM 1.8% | 8.33 nM 1.75% | 100 nM -2.1% | 833.33 nM 0.11% | 10000 nM 0.79%

Cc1nn(C)c2nc(NNC(=O)Nc3cc(Cl)nc(Cl)c3)cc(C(C)C)c12
inactive: 1 nM -4.74% | 8.33 nM -3.45% | 100 nM -2.8% | 833.33 nM -1.22% | 10000 nM 1.05%

C[C@]12C=CC(=O)C=C1CC[C@@H]1[C@@H]2C(=O)C[C@@]2(C)[C@H]1CC[C@]2(O)C(=O)CO [prednisone]
inactive: 1 nM -1.14% | 8.33 nM -0.26% | 100 nM -3.03% | 833.33 nM -1.05% | 10000 nM 1.02%

Cc1ccc(C(=O)Nc2ccc(CN3CCN(C)CC3)c(C(F)(F)F)c2)cc1C#Cc1cnc2cccnn12 [ponatinib]
inactive: 1 nM 0.65% | 8.33 nM 1.8% | 100 nM 5.2% | 833.33 nM 1.27% | 10000 nM -10.9%

Cc1noc(-c2ccc(-c3ccc(CC(=O)O)cc3)cc2)c1NC(=O)O[C@H](C)c1ccccc1
inactive: 1 nM 0.92% | 8.33 nM 0.35% | 100 nM -2.41% | 833.33 nM -3.36% | 10000 nM -4.34%

Clc1ccccc1CNC[C@H]1CC[C@H](CNCc2ccccc2Cl)CC1
active: 10000 nM 16.4%
inactive: 1 nM -1.74% | 8.33 nM -2.28% | 100 nM -1.13% | 833.33 nM -3.17%

O=C(O)CCCCCCNC1c2ccccc2CCc2ccccc21 [amineptine]
inactive: 1 nM -0.8% | 8.33 nM -0.3% | 100 nM -1.15% | 833.33 nM -1.42% | 10000 nM -0.04%

CCCCCCOC(=O)NC(=N)c1ccc(NCc2nc3cc(C(=O)N(CCC(=O)OCC)c4ccccn4)ccc3n2C)cc1 [dabigatran-etexilate]
inactive: 1 nM 1% | 8.33 nM 2.6% | 100 nM 1.5% | 833.33 nM 1.44% | 10000 nM -2.8%

O=C(O)c1ccc(N2N=C(Cc3ccccc3)/C(=C\c3ccc(-c4ccccc4F)o3)C2=O)cc1
inactive: 1 nM -0.59% | 8.33 nM 0.52% | 100 nM -1.43% | 833.33 nM 1.97% | 10000 nM -1.44%

N#Cc1cn([C@@H]2O[C@H](CO)[C@@H](O)[C@H]2O)c2ncnc(N)c12 [toyocamycin]
inactive: 1 nM 0.31% | 8.33 nM 2.87% | 100 nM 4.68% | 833.33 nM -0.02% | 10000 nM -0.24%

CC(=O)N1N=C(c2ccc(N)cc2)c2cc3c(cc2C[C@H]1C)OCO3 [talampanel]
inactive: 1 nM -0.4% | 8.33 nM 0.84% | 100 nM 0.91% | 833.33 nM 1.19% | 10000 nM 1.16%

O=c1cc(N2CCOCC2)oc2c1ccc1ccccc12
inactive: 1 nM -1.26% | 8.33 nM 2.98% | 100 nM -0.06% | 833.33 nM 0.08% | 10000 nM -1.32%

COc1ccc2nc3[nH]nc(C)c3c(NCCOCCO)c2c1
inactive: 1 nM -3.38% | 8.33 nM -2.01% | 100 nM -3.28% | 833.33 nM -0.23% | 10000 nM -2.9%

From the supplement of paper PMC13380429
